Shown are actives, neighbours in structure and some others; about 14% of the full set was active somewhere.
USP28 block: blocks human USP28 ubiquitin-rhodamine cleavage; 3% of 47,000 active; Q96RU2; purified USP28, Ub-rhodamine cleavage fluorescence, 30 min; inhibition, % at 25 µM; AID 1645857
Target sequence (Q96RU2 whole entry, looked up): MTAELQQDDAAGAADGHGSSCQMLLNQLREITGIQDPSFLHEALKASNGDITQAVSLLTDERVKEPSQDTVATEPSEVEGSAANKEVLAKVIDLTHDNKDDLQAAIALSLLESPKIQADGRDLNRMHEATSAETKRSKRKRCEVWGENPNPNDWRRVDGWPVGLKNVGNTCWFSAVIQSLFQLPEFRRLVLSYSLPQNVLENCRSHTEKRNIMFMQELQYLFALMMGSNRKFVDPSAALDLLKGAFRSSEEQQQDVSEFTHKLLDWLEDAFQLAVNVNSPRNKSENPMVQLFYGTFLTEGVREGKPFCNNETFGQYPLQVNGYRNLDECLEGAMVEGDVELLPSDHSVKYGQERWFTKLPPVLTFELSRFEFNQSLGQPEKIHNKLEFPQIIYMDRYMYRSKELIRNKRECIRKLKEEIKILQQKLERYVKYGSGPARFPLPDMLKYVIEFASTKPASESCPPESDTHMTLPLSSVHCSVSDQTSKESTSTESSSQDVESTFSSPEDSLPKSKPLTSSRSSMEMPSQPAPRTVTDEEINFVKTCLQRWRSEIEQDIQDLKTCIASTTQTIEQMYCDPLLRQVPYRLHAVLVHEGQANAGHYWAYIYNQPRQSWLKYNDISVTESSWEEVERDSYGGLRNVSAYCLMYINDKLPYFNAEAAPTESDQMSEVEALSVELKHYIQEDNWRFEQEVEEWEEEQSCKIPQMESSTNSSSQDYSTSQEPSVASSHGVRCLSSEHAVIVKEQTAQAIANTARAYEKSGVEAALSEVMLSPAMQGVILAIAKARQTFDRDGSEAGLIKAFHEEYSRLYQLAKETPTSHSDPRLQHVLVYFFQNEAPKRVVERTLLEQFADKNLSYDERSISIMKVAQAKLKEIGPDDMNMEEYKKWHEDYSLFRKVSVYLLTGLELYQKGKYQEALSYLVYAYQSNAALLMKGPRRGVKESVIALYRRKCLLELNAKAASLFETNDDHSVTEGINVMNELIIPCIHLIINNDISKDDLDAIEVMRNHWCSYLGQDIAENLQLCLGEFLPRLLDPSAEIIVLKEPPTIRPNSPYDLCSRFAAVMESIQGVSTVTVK
USP8 block: human USP8 deubiquitinase inhibition; inhibition, % at 20 µM; 4.2% of 47,000 active; purified USP8, Ub-rhodamine cleavage fluorescence, 30 min; AID 1645853; P40818
USP30 inh: inhibitors of human USP30 deubiquitinase; AID 1645860; Q70CQ3; inhibition, % at 25 µM; purified USP30, Ub-rhodamine cleavage fluorescence; 5.3% of 47,000 active
USP17 inh: blocks human USP17 ubiquitin-rhodamine cleavage; A8MUK1; purified USP17, Ub-rhodamine cleavage fluorescence, 3 h; inhibition, % at 50 µM; 6.5% of 47,000 active
USP10 inh: blocks human USP10 ubiquitin-rhodamine cleavage. Q14694. purified USP10, Ub-rhodamine fluorescence, 60 min. inhibition, % at 20 µM. 1.1% of 47,000 active
* = called active by the depositor; i = inactive; . = no result shown. Cut-off read from the data, not from the text of the source: active = inhibition above about 30%; inactive = the rest.

SMILES | USP28 block | USP8 block | USP30 inh | USP17 inh | USP10 inh
COc1ccccc1CN1C(=O)c2nc3ccccc3n2CC1(C)C(=O)NC1CCCC1 (centres undefined) | 10 | -2 | 30* | -2 | 2
Cc1c(NC(=O)/C=C/c2cccc(Cl)c2Cl)cccc1-n1cnnn1 | 0 | 80* | 43* | 25 | 20
N#Cc1ccccc1NC(=O)Cn1cccc(S(=O)(=O)N2CCCCCC2)c1=O | -7 | -29 | -12 | -2 | -3
NS(=O)(=O)c1cccc(NS(=O)(=O)c2ccc(/C=C/C(=O)OCC(=O)c3ccc(Br)cc3)cc2)c1 | 59* | 6 | 18 | 15 | 41*
CC(=O)N1CCc2cc(Br)cc(S(=O)(=O)Nc3cc(C)cc(C)c3)c21 | -8 | -31 | -2 | 47* | 6
Clc1ccc(OCc2nn[nH]n2)c(Cl)c1 | -10 | -20 | 0 | . | 0
COc1cc2c(=O)n(CCCC(=O)NCC3CCCO3)c(=O)n(CC(=O)c3ccc(Cl)cc3)c2cc1OC (centres undefined) | -129 | -14 | i | -91 | -4
Cn1c(-c2c(-c3ccccc3)n[nH]c2-c2ccccc2Cl)nc2ccccc21 | 38* | 0 | 7 | -6 | 8
O=c1[nH]c(C2CCN(S(=O)(=O)c3ccc(S(=O)(=O)NC4CC4)cc3)CC2)nc2c1nnn2Cc1ccccc1 | 22 | 0 | 39* | 33* | 22
O=C(Nc1ccc(CN2CCOCC2)cc1)C1CCCN(c2ncccn2)C1 (centres undefined) | 4 | 7 | 14 | 0 | -2
CCCCN(CC)c1ncnc2c1sc1nc(-c3ccco3)c3c(c12)CC(C)(C)OC3 | 12 | 59* | -34 | 53* | 11
O=C1CC(c2ccccc2)c2c(c3ccccc3[nH]c2=O)O1 (centres undefined) | -12 | -5 | -45 | -23 | 2
Cc1cc(C)c(C#N)c(N2CCN(S(=O)(=O)Cc3ccccc3)CC2)n1 | 3 | 1 | 22 | 45* | 5
O=C(COc1ccccc1)Nc1cnc(-c2ccccc2)nc1 | -11 | -1 | -23 | 44* | -3
O=C1CCSc2c1cccc2C(=O)Nc1cccc(C(F)(F)F)c1 | 12 | 14 | 7 | 5 | 1
COC(=O)c1c(C)[nH]c(C(=O)C(C)OC(=O)CCC2CCCC2)c1C (centres undefined) | 79* | 2 | -8 | 5 | 10
Cn1c(N)c(C(=O)CSc2nnc(Cn3cnc4ccccc43)n2-c2ccccc2Cl)c(=O)n(C)c1=O | 6 | -3 | 39* | 9 | -3
CCC(=O)Nc1nc2cc(NC(=O)c3ccccc3C)ccc2s1 | 7 | 10 | 25 | 4 | 1
Cc1sc2nc(C(C)C)n(C3CCN(CC(=O)NC(C)C)CC3)c(=O)c2c1C | -7 | -5 | -27 | -3 | -2
CN1C(=O)Cc2cc(S(=O)(=O)N3CCC(c4ccncc4)CC3)ccc21 | -12 | 16 | 22 | 39* | 2
NC(=O)c1ccc(Oc2ccc(Cl)cc2)nc1 | 37* | 0 | 30 | 32* | 2
COc1ccc(-n2nnc(C(=O)N3CCN(c4ccccc4Cl)CC3)n2)cc1 | 33* | 13 | 33* | 23 | 10
COc1cccc2[nH]c(C(=O)NCC(=O)Nc3ccc4c(c3)OCO4)cc12 | 4 | 1 | -4 | 40* | 3
COc1ccccc1CNC(=O)c1c(O)c2cnn(-c3cccc(C)c3)c2[nH]c1=O | 76* | 82* | 11 | 39* | 30
COc1cc([C@H]2[C@@]3(O)[C@H](O)[C@H]4C[C@]2(O)[C@](O)(C(=O)O4)[C@H]3C(=O)c2ccccc2)oc(=O)c1 | 4 | -10 | -4 | 7 | -6
SMILES | USP28 block | USP8 block | USP30 inh | USP17 inh | USP10 inh
COc1ccc(CCC(=O)Nc2nnc(C3CC(=O)N(c4ccc(C)cc4)C3)s2)cc1 (centres undefined) | -2 | 9 | 8 | 0 | 38*
O=C(COC(=O)c1ccccc1F)Nc1ccc2[nH]c(=O)[nH]c2c1 | 37* | 5 | 18 | 18 | 15
O=C(NC1CCCCC1)C(c1ccc(Cl)cc1)N(C(=O)c1cnccn1)c1ccc2c(c1)OCO2 (centres undefined) | 0 | 21 | -2 | 43* | -3
O=C(O)c1ccccc1Cc1nc2scc(-c3ccccc3)c2c(=O)[nH]1 | 7 | 31* | 7 | 14 | 11
Cc1nc2cc(-c3noc(-c4nn(C)c5ccccc45)n3)ccc2o1 | 1 | -2 | 42* | 19 | -7
CCn1c(NC(=O)c2cccnc2N2CCCC2)nc2ccccc21 | 0 | -11 | 3 | -7 | -7
COc1ccccc1CNC(=O)c1cc(-c2ccccn2)n[nH]1 | 3 | -81 | 11 | . | 4
COc1ccc(-c2cc3nc(C)cc(Nc4cccc(C)c4)n3n2)cc1OC | -13 | -4 | -16 | -5 | 3
